# Compound activity: PubChem BioAssay, National Center for Advancing Translational Sciences (NCATS)
# HT1080 IDH1KD tx = HT-1080 IDH1 knockdown cell toxicity (counter line). HT-1080 IDH1 knockdown viability, ATP luminescence, 48 h. Potency, µM (highest dose often 46.1 µM), without a hit: top-dose activity, negative = toxicity, most hits filed as cytotoxic. 360,000 tested, 2% active;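 note: potency is the fitted concentration of half-maximal effect; 0% = DMSO wells and -100% = cell-free medium wells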
#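 In this qHTS, HT-1080 cells depleted of IDH1 are exposed for 48 h at 37 °C to compound titrations. Toxicity is scored from CellTiter-Glo luminescence, with DMSO as full viability and medium alone as none.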
# DT40 TDP1 no CPT = qHTS for Inhibitors of human tyrosyl-DNA phosphodiesterase 1 (TDP1): qHTS in cells in absence of CPT; Potency, µM (top dose mostly 46.2 µM), inactives show at the top dose activity change, negative = growth inhibition, actives largely listed as inhibitors; 420,000 tested, 15% active; DT40 Tdp1-/- hTDP1 cells, no CPT, ATP luminescence, 48 h; note: potency is the fitted concentration of half-maximal effect; nearly all actives have a fitted effect of over 55% in size
#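 A cellular qHTS used chicken DT40 cells lacking endogenous Tdp1 but carrying stably transfected human TDP1. Compounds were applied without camptothecin, and cell growth kinetics were judged by ATP-dependent luminescence after ≥48 hr.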
# TDP1 cell CPT = growth inhibition of DT40 Tdp1-/-;hTDP1 cells with camptothecin (screen for TDP1 inhibitors); chicken DT40 Tdp1-/-;hTDP1 cells + 20 nM CPT, ATP luminescence, 48 h; Potency, µM (top dose mostly 46.2 µM), for the others: top-dose activity change, negative = growth inhibition, hits mostly inhibitors; 420,000 tested, 12% active; note: potency is the fitted concentration of half-maximal effect; nearly all actives have a fitted effect of over 55% in size
#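 Chicken DT40 Tdp1-/- cells complemented with human TDP1, 400 cells/well, exposed to compounds plus 20 nM camptothecin for at least 48 h at 37 C; viability read as ATP content by CellTiter-Glo luminescence.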
# HT1080NT lethal = kills 2HG-producing HT-1080-NT fibrosarcoma cells; Potency, µM (titrated, usually from 46.1 µM), for the others: top-dose activity, negative = less viability, hits mostly cytotoxic; 360,000 tested, 1.6% active; AID 686970; HT-1080-NT fibrosarcoma viability, CellTiter-Glo ATP luminescence, 48 h;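 note: NT is the 2HG producing partner of a matched IDH1 knockdown line; potency is the fitted concentration of half-maximal effect; 0% = DMSO-treated cells and -100% = media-only wells without cells; nearly all actives have a fitted effect of over 55% in size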
#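 Read-out is CellTiter-Glo luminescence after 10 minutes at room temperature, following 48 hours' compound treatment of HT-1080-NT cells (750 cells/well, RPMI, 5% FBS, 37 degrees C).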
# IL1B secr inh = blocks inflammasome-driven IL-1 beta release. THP-1 LPS/ATP IL-1B secretion, AlphaLISA, 16 h; stronger effect = lower value. activity change, % at 57.5 µM. 360,000 tested, 4.7% active. AID 743279; in the data active = activity change below about -50%; inconclusive = mostly about -30% to -49%
#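 Secreted IL-1B measured by AlphaLISA bead assay after 16 h compound exposure of THP-1 cells; compounds (final up to 57.5 uM) added 1 h before LPS (250 ng/mL) and ATP (1.25 mM) stimulation; lower signal means less secretion.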
# uPA generation = inhibitors of cell surface uPA generation | 330,000 tested, 0.31% active | Potency, µM (titrated, usually from 38.3 µM), for the others: at the top dose activity change, negative = inhibition, actives largely listed as inhibitors | cell surface uPA generation assay, qHTS; active = well fitted inhibition curve with a large enough effect; inconclusive = small, poorly fitted or top-dose-only effect; inactive = no such curve, though single readings can be large or run the other way; tested in mouse RAW 264.7 cells; note: potency is the fitted concentration of half-maximal effect; nearly all actives have a fitted effect of over 55% in size
# Active calls of the source: *; ? = inconclusive; / = no result given. Shown are actives, neighbours in structure and some others; about 19% of the full set was active somewhere. Unless noted, calls come from the whole dose curve; as a rule, active = well fitted curve in the direction sought with a large enough effect; inconclusive = small, poorly fitted or top-dose-only effect, or another doubt; inactive = no such curve, though single readings can be large; an effect the other way counts as inactive or inconclusive. Unless noted, % is set by controls: 0 for no effect and ±100 for the full control effect.
SMILES,HT1080 IDH1KD tx,DT40 TDP1 no CPT,TDP1 cell CPT,HT1080NT lethal,IL1B secr inh,uPA generation
COc1ccccc1-c1cc(C(=O)N/N=C/c2ccc(C)o2)c2ccccc2n1,?,?,?,-11%,44,-10%
CS(=O)(=O)Nc1ccc(C2=NN(S(=O)(=O)c3ccc(F)cc3)C(c3ccco3)C2)cc1 (stereo not drawn),?,-4%,-29%,?,18,?
COc1c(C)cc(C(O)c2ncc(-c3ccccc3F)[nH]2)cc1C (stereo not drawn),?,?,?,?,49,/
CC(=O)Nc1ccc(NC(=O)c2cc(-c3ccc(C)c(C)c3O)n[nH]2)cc1,0%,-20%,-29%,-5%,?,-9%
COc1cccc(OCc2ccc(Cl)cc2)c1C#N,-7%,18µM*,?,-14%,-2,8.9µM*
CC1=C(C(=O)NC2CCCc3c2cnn3-c2ccc(F)cc2F)OCCO1 (stereo not drawn),-19%,4.1µM*,21µM*,-2%,8,-18%
C=Cc1ccc(Cn2c(C)c(C(=O)NCc3ccc(Cl)c(Cl)c3)sc2=O)cc1,-22%,?,?,?,-15,/
CCOC(=O)c1c(C)c(-c2ccccc2)n(CC(=O)Nc2cccc(C)c2C)c1C,/,15µM*,13µM*,/,/,/
Cc1ccc(C(=O)Nc2nc(=O)n(C(=O)CC(C)C)s2)cc1,-6%,-18%,-29%,0%,-5,-3%
CS(=O)(=O)N1CCC(C(=O)Nc2ccc(Cl)cc2Cl)CC1,-2%,0%,8%,3%,-18,/
O=C(NCCCC1CCCC1)C1CCC(=O)N(Cc2ccc(Cl)cc2)C1 (stereo not drawn),-23%,?,?,-1%,-69*,-5%
O=[N+]([O-])c1ccc2c(c1)nc(CO)n2Cc1ccccc1,5%,-13%,?,4%,20,9%
O=C(/C=C/c1ccc2ccccc2n1)N1CCN(S(=O)(=O)c2ccccc2F)CC1,-21%,18µM*,23µM*,-12%,-76*,?
O=C(Nc1ccc(Cl)c(Cl)c1)OCCNC(=O)c1ccncc1,-22%,23µM*,?,-21%,-10,4%
COc1ccc(CN2CSC(=S)N(Cc3ccc(OC)cc3)C2)cc1,0%,15µM*,4.6µM*,-3%,0,?
S=c1[nH]nc(-c2ccccc2)n1/N=C/c1ccc(-c2ccccc2Cl)o1,?,13µM*,?,-14%,-7,?
COc1ccc(-c2ccc(CN3C(CC(C)C)C(=O)N(Cc4cn(Cc5ccco5)nn4)CCS3(=O)=O)cc2)cc1 (stereo not drawn),?,7.3µM*,7.3µM*,?,-15,/
Cc1cccc(C)c1NC(=O)Nc1cccs1,-7%,18µM*,18µM*,-8%,15,-11%
O=C(NCc1cccs1)C1CCN(c2ccc(S(=O)(=O)N3CCOCC3)cc2Cl)CC1,?,2.6µM*,3.7µM*,?,-13,-14%
COc1cc(-c2noc(C)c2C(=O)NCC[C@@H]2CCCN2C)cc(OC)c1OC,-3%,-10%,-5%,-1%,-5,-3%
COc1ccc(-c2ccc(NC(=O)c3ccc(Br)o3)cc2)nn1,-19%,?,?,-19%,-1,1%
Cc1ncc(CO)c(/C=N/NC(=S)Nc2cccc(Cl)c2)c1O,-24%,16µM*,?,-12%,35,-18%
Cc1ccc2cc(CN(CC3CCCO3)S(=O)(=O)c3ccccc3)c3nnnn3c2c1 (stereo not drawn),-12%,-29%,29µM*,-5%,-10,/
Cc1c(N)cc(S(=O)(=O)O)cc1NC(=O)c1cccc([N+](=O)[O-])c1,-2%,-27%,7%,0%,-2,1%
CC(C)(c1ccccc1)c1ccc(OCCN2CCOCC2)cc1,-6%,16µM*,?,-4%,40,6%
SMILES,HT1080 IDH1KD tx,DT40 TDP1 no CPT,TDP1 cell CPT,HT1080NT lethal,IL1B secr inh,uPA generation
COc1ccc(N2C(=S)N=C(Nc3cccc(C)c3)C23CCCCC3)cc1,-10%,-26%,6.5µM*,-4%,-7,-4%
NNc1nc(-c2ccccc2)cc(-c2ccc(Br)cc2)n1,?,?,?,?,-56*,-3%
CC(NCC(O)COc1ccc2ccccc2c1)c1ccccc1 (stereo not drawn),13µM*,16µM*,16µM*,18µM*,-94*,0%
C#CCN1CCc2onc(-c3ccc(Br)cc3)c2C1=O,0%,-22%,19%,-23%,-2,/
CC(=O)c1cccc(NS(=O)(=O)c2ccc3[nH]c4c(c3c2)CCCCCC4)c1,/,21µM*,?,/,/,/
NC(=O)COC(=O)c1ccccc1Nc1ccc(SC(F)F)cc1,?,?,-19%,?,-3,-17%
